# Structures can show the parent of a compound that is named as a salt.
# System: Saccharomyces cerevisiae BY4741 SeMeCo community
# Test: z-score of subpopulation abundance vs DMSO median, subpopulation auxotrophic for HLU; higher = larger share of this subpopulation than in DMSO controls
# Conditions: 10 µM; 24 h; SM minimal medium; subpopulation (auxotrophy): HLU
# Procedure: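 Fluorescent four-plasmid SeMeCo (self-establishing metabolically cooperating S. cerevisiae BY4741 community; plasmids pH-mRuby2, pL-mWasabi, pU-eCFP, pM-TagRFP657) was grown 24 h in minimal SM medium with each Selleck FDA-approved drug at 10 µM in 384-well plates. Cells were fixed and imaged by high-content confocal microscopy. For each auxotrophic subpopulation (and the prototroph), a z-score gives the deviation from the DMSO vehicle-control population median.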
row,Structure (SMILES),z-score of subpopulation abundance
1,CCCCOc1cc(C(=O)OCCN(CC)CC)ccc1N [Oxybuprocaine HCl],-0.16
2,Cc1nnc(NS(=O)(=O)c2ccc(N)cc2)s1 [Sulfamethizole],-1.06
3,COC(=O)C1=C(C)NC(C)=C(C(=O)OCCN2CCN(C(c3ccccc3)c3ccccc3)CC2)C1c1cccc([N+](=O)[O-])c1 (stereo not given) [Manidipine],1.73
4,CC1=C(C(=O)O)N2C(=O)[C@@H](NC(=O)[C@H](N)C3=CCC=CC3)[C@H]2SC1 [Cefradine],-0.16
5,CC1=C[C@H]2C(=O)O[C@H]3C[C@@H](C/C=C(\C)C[C@@H](C)/C=C/C=C4\CO[C@H](/C1=N\O)[C@@]42O)O[C@@]1(CC[C@H](C)[C@@H](C)O1)C3.CC[C@H]1O[C@]2(CC[C@@H]1C)C[C@@H]1C[C@@H](C/C=C(\C)C[C@@H](C)/C=C/C=C3\CO[C@@H]4/C(=N\O)C(C)=C[C@@H](C(=O)O1)[C@]34O)O2 [Milbemycin Oxime],-0.11
6,Oc1c(Cl)cc(Cl)cc1Sc1cc(Cl)cc(Cl)c1O [Bithionol],2.39
7,Cc1ccc(Sc2ccccc2N2CCNCC2)c(C)c1,0.19
8,CC1(C)S[C@@H]2[C@H](NC(=O)[C@H](NC(=O)N3CCNC3=O)c3ccccc3)C(=O)N2[C@H]1C(=O)O [Azlocillin sodium salt],-0.4
9,O=C(Cn1cnnn1)N[C@@H]1C(=O)N2C(C(=O)O)=C(CSc3nncs3)CS[C@H]12 [Ceftezole sodium],0.11
10,CC(C(=O)O)c1cccc(C(=O)c2ccccc2)c1 (stereo not given) [Ketoprofen],0.39
11,CCC1(C)CC(=O)NC1=O (stereo not given) [Ethosuximide],-0.1
12,NC(=O)N1c2ccccc2CC(=O)c2ccccc21 [Oxcarbazepine],-0.11
13,NCc1ccccc1CC(=O)N[C@@H]1C(=O)N2C(C(=O)O)=C(CSc3nnnn3CC(=O)O)CS[C@H]12 [Ceforanide],0.38
14,O=C(O[C@H]1CN2CCC1CC2)N1CCc2ccccc2[C@@H]1c1ccccc1 [Solifenacin succinate],0.46
15,COc1cnc(NS(=O)(=O)c2ccc(N)cc2)nc1 [Sulfameter],-0.26
16,Nc1ccc(S(=O)(=O)Nc2nccs2)cc1 [Sulfathiazole],0.27
17,Cc1cc(O)c(C(=O)N[C@@H](C(=O)N[C@@H]2C(=O)N3C(C(=O)O)=C(CSc4nnnn4C)CS[C@H]23)c2ccc(O)cc2)cn1 [Cefpiramide sodium],0.16
18,NC(=O)c1cn(Cc2c(F)cccc2F)nn1 [Rufinamide],0.55
19,O=C(Nc1ccc(Oc2ccc(Cl)cc2)c(Cl)c1)c1cc(I)cc(I)c1O [Rafoxanide],-0.3
20,Cc1onc(-c2ccccc2Cl)c1C(=O)N[C@@H]1C(=O)N2[C@@H]1SC(C)(C)[C@@H]2C(=O)O [Cloxacillin Sodium],0.44

row,Structure (SMILES),z-score of subpopulation abundance
1,CC[C@H]1OC(=O)[C@H](C)[C@@H](O[C@H]2C[C@@](C)(OC)[C@@H](O)[C@H](C)O2)[C@H](C)[C@@H](O[C@@H]2O[C@H](C)C[C@H](N(C)C)[C@H]2O)[C@](C)(O)C[C@@H](C)CN(C)[C@H](C)[C@@H](O)[C@]1(C)O [Azithromycin],-0.06
2,CN(C)CCC=C1c2ccccc2CCc2ccccc21 [Amitriptyline HCl],-1.03
3,COc1cc2c(cc1OC)C(=O)C(CC1CCN(Cc3ccccc3)CC1)C2 (stereo not given) [Donepezil HCl],-0.1
4,NCCNc1ccc(NCCN)c2c1C(=O)c1ccncc1C2=O [Pixantrone Maleate],7.46
5,CN1C(C(=O)Nc2ccccn2)=C(O)c2ccccc2S1(=O)=O [Piroxicam],-1.14
6,CN(C)CC(c1ccc(O)cc1)C1(O)CCCCC1 (stereo not given) [Desvenlafaxine],-1.12
7,CC[C@H]1OC(=O)[C@H](C)[C@@H](O[C@H]2C[C@@](C)(OC)[C@@H](O)[C@H](C)O2)[C@H](C)[C@@H](O[C@@H]2O[C@H](C)C[C@H](N(C)C)[C@H]2O)[C@](C)(O)C[C@@H](C)C(=O)[C@H](C)[C@@H](O)[C@]1(C)O [Erythromycin],1
8,CO[C@H]1O[C@@H]2O[C@@]3(C)CC[C@H]4[C@H](C)CC[C@@H]([C@H]1C)[C@@]24OO3 [Artemether],-0.85
9,CN[C@@H]1[C@@H](O[C@H]2O[C@H](CO)[C@@H](N)[C@H](O)[C@H]2O)OC2C[C@@H](N)[C@@H](O[C@H]3[C@H](O)[C@@H](O)[C@H](N)C[C@@H]3N)OC2[C@@H]1O (stereo not given in full) [Apramycin Sulfate],0.36
10,NC(=O)C(c1ccccc1)(c1ccccc1)[C@@H]1CCN(CCc2ccc3c(c2)CCO3)C1 [Darifenacin HBr],-0.45
11,C[C@@H](O)[C@H]1C(=O)N2C(C(=O)O)=C(S[C@@H]3CN[C@H](CNS(N)(=O)=O)C3)[C@H](C)[C@H]12 [Doripenem Hydrate],-0.09
12,CCCC1CC(C(=O)NC(C(C)Cl)C2OC(SC)C(O)C(O)C2O)N(C)C1 (stereo not given) [Clindamycin alcoholate],-0.02
13,O=C(NCCO[N+](=O)[O-])c1cccnc1 [Nicorandil],0.08
14,O=C1C(CC[S+]([O-])c2ccccc2)C(=O)N(c2ccccc2)N1c1ccccc1 (racemic) [(+/-)-Sulfinpyrazone],0.61
15,CC[C@H]1OC(=O)[C@H](C)[C@@H](O[C@H]2C[C@@](C)(OC)[C@@H](O)[C@H](C)O2)[C@H](C)[C@@H](O[C@@H]2O[C@H](C)C[C@H](N(C)C)[C@H]2O)[C@](C)(O)C[C@@H](C)CN(C)[C@H](C)[C@@H](O)[C@]1(C)O [Azithromycin Dihydrate],-0.73
16,CN[C@@H]1[C@@H](O)[C@@H](O[C@@H]2[C@@H](O)[C@H](O[C@H]3O[C@H](CN)[C@@H](O)[C@H](O)[C@H]3O)[C@@H](N)C[C@H]2NC(=O)[C@@H](O)CN)OC[C@]1(C)O [Isepamicin Sulphate],-0.42
17,OCCOc1ccc(/C(=C(/CCCl)c2ccccc2)c2ccccc2)cc1 [Ospemifene],0.94
18,NC(=O)N/N=C/c1ccc([N+](=O)[O-])o1 [Nitrofural],-1.14
19,OB1OCc2cc(F)ccc21 [Tavaborole (AN-2690)],23.2
20,C1N2CN3CN1CN(C2)C3 [Methenamine],-0.02

# — the supplement of paper PMC8975748
